From ChEMBL document CHEMBL2218924, “A broad activity screen in support of a chemogenomic map for kinase signalling research and drug discovery” (Biochem J, 2013)

What was measured:
[1] = target: Calcium/calmodulin-dependent protein kinase type 1 (Homo sapiens) (UniProt Q14012); conditions: at 1 µM
[2] = target: Calcium/calmodulin-dependent protein kinase type 1 (Homo sapiens) (UniProt Q14012); conditions: at 10 µM
[3] = target: Calcium/calmodulin-dependent protein kinase type II subunit beta (Homo sapiens) (UniProt Q13554); conditions: at 1 µM
Chain of Calcium/calmodulin-dependent protein kinase type II subunit beta (Homo sapiens) (Q13554 whole entry): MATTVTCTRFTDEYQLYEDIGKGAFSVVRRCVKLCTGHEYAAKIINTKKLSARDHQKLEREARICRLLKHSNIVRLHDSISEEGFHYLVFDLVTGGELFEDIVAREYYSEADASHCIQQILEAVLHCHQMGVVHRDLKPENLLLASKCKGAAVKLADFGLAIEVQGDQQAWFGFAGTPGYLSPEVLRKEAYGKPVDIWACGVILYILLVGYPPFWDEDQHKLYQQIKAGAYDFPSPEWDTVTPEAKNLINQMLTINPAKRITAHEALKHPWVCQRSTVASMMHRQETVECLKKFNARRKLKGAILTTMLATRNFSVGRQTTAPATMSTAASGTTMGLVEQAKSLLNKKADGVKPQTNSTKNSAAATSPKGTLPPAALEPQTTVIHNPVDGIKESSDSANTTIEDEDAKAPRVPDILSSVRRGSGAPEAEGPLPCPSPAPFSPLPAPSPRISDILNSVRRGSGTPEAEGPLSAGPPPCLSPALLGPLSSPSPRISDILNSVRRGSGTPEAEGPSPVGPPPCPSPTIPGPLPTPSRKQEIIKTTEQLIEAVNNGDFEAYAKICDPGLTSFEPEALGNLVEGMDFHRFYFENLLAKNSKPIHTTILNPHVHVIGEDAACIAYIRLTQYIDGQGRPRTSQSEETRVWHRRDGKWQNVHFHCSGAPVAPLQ

[4] = target: Calcium/calmodulin-dependent protein kinase type II subunit beta (Homo sapiens) (UniProt Q13554); conditions: at 10 µM
[5] = target: Calcium/calmodulin-dependent protein kinase type II subunit gamma (Homo sapiens) (UniProt Q13555); conditions: at 1 µM
Chain of Calcium/calmodulin-dependent protein kinase type II subunit gamma (Homo sapiens) (Q13555 whole entry): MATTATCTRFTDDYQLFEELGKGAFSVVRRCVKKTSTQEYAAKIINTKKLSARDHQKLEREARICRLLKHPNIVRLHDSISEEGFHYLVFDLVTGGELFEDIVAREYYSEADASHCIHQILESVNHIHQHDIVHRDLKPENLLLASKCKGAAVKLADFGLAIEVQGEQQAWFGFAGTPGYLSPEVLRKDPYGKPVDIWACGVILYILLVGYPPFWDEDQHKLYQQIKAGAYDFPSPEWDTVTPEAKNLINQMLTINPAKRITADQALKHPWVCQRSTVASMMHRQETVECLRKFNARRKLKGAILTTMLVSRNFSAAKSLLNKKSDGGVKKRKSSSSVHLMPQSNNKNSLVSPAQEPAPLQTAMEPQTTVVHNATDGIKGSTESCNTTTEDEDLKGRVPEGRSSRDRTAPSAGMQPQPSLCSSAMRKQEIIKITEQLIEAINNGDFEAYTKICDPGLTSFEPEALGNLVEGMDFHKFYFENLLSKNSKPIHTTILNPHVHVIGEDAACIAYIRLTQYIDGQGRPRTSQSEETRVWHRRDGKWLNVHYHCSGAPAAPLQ

[6] = target: Calcium/calmodulin-dependent protein kinase type II subunit gamma (Homo sapiens) (UniProt Q13555); conditions: at 10 µM
[7] = target: Calcium/calmodulin-dependent protein kinase type II subunit delta (Homo sapiens) (UniProt Q13557); conditions: at 1 µM
Chain of Calcium/calmodulin-dependent protein kinase type II subunit delta (Homo sapiens) (Q13557 whole entry): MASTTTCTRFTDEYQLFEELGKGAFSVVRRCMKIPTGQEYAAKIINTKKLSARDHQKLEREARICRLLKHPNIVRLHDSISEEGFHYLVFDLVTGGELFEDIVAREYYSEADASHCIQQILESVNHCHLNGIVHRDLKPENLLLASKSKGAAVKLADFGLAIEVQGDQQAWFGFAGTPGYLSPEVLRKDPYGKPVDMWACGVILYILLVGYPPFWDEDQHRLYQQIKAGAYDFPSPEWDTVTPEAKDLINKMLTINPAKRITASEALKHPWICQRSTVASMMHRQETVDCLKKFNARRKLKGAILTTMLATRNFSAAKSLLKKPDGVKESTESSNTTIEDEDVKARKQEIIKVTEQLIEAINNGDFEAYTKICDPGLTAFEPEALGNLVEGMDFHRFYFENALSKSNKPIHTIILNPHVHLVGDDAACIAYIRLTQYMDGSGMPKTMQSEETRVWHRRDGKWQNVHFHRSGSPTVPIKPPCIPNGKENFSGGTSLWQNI

[8] = target: Calcium/calmodulin-dependent protein kinase type II subunit delta (Homo sapiens) (UniProt Q13557); conditions: at 10 µM
[9] = target: T1, Calcium/calmodulin-dependent protein kinase type IV (Homo sapiens) (UniProt Q16566); conditions: at 1 µM
T1 sequence (whole entry): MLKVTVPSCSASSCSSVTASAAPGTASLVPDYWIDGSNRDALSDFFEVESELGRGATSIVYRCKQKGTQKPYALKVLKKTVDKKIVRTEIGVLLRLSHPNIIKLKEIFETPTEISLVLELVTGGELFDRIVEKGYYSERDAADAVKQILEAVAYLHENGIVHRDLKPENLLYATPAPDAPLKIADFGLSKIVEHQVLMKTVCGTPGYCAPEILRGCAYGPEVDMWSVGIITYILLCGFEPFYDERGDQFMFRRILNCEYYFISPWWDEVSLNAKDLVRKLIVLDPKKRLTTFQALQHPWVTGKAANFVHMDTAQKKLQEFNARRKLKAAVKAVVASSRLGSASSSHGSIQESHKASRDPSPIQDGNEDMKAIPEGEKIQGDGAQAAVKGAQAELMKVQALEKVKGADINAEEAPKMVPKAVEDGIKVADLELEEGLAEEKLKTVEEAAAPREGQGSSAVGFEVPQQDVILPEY

[10] = target: T1, Calcium/calmodulin-dependent protein kinase type IV (Homo sapiens); conditions: at 10 µM

Chain of Calcium/calmodulin-dependent protein kinase type 1 (Homo sapiens) (Q14012 whole entry, looked up): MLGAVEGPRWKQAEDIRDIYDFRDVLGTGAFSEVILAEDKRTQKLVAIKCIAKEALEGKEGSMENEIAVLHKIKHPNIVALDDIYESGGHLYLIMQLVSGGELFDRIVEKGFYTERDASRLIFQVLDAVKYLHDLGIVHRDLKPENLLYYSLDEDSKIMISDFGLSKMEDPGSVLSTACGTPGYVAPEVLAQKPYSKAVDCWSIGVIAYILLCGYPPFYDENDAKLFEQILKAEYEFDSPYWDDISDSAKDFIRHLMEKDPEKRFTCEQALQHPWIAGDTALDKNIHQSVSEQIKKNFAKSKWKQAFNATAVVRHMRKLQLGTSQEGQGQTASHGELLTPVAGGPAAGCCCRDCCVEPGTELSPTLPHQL

| Structure (SMILES) | residual activity [1] | residual activity [2] | residual activity [3] | residual activity [4] | residual activity [5] | residual activity [6] | residual activity [7] | residual activity [8] | residual activity [9] | residual activity [10] |
| --- | --- | --- | --- | --- | --- | --- | --- | --- | --- | --- |
| O=C1Nc2ccc(Cl)cc2/C1=C/c1cc(Cl)c(O)c(Cl)c1 | 96% | 63% | 69% | 23% | 62% | 10% | 69% | 10% | – | – |
| O=C(NC(NC(=S)Nc1ccc(F)c([N+](=O)[O-])c1)C(Cl)(Cl)Cl)C(c1ccccc1)c1ccccc1 (stereo not given) | 99% | 91% | 91% | 72% | 99% | 89% | 99% | 82% | – | – |
| O=C1Cc2c([nH]c3ccc(Br)cc23)-c2ccccc2N1 | 94% | 74% | 81% | 57% | – | – | 58% | 16% | – | – |
| Cn1c2ccccc2c2c3c(c4c5ccccc5n(CCC#N)c4c21)CNC3=O | 80% | 32% | 11% | 10% | 2% | -5% | 1% | 1% | 100% | 58% |
| Nc1ncnc2c1c(-c1ccc(Oc3ccccc3)cc1)cn2C1CCCC1 | 95% | 29% | 83% | 57% | – | 72% | 98% | 68% | 112% | 85% |
| O=C(CCCc1ccc(-c2ccccc2F)cc1)Nc1ccc(O)cc1 | 92% | 73% | 100% | 89% | 106% | 75% | 109% | 78% | 104% | – |
| NCCNc1ncc(C(N)=O)c(Nc2cccc(C(F)(F)F)c2)n1 | 20% | -5% | 73% | 23% | 55% | 3% | 51% | 9% | 114% | 72% |
| O=C1NC(=O)c2c1c1c3ccccc3[nH]c1n1cncc21 | 61% | 36% | 22% | 14% | 15% | 7% | 12% | 6% | 61% | 62% |
| Cn1sc(=O)n(Cc2ccccc2)c1=O | 75% | 67% | 92% | 83% | – | – | 98% | 90% | 73% | 51% |
| Nc1ncnc2c1cnn2-c1ccccc1 | 99% | 69% | – | 35% | 91% | 51% | 98% | 63% | 125% | 92% |
| Nc1n[nH]c2nc3ccccc3nc12 | 87% | 68% | 75% | 16% | 86% | 28% | 86% | 36% | 121% | 87% |
| CC(C)N(CCC(=O)c1ccc2ccccc2c1)Cc1ccccc1 | 100% | 80% | 88% | 84% | – | – | – | – | – | – |
| COc1ccc(-c2cnc3c(-c4ccsc4)cnn3c2)cc1 | 88% | 80% | 93% | 89% | 71% | 79% | 80% | 87% | – | – |
| Nc1ncnc2[nH]nc(Nc3ccc(F)cc3)c12 | 91% | 72% | 67% | 20% | – | 30% | 77% | 26% | 100% | 104% |
| CCCCc1c(-c2ccc(OC)cc2)[nH]c2nccnc12 | 109% | 86% | 82% | 84% | 64% | 26% | 73% | 42% | 112% | – |
| COc1cc2nccc(Oc3ccc(NC(=O)Nc4cc(C)on4)c(Cl)c3)c2cc1OC | 105% | 41% | 97% | 69% | 108% | 70% | 102% | – | 123% | 54% |
| CC(C)c1nn(-c2c(Cl)cccc2Cl)c2nc(Cc3ccc(OCCO)cc3)[nH]c(=O)c12 | 90% | 91% | 91% | 59% | 95% | 60% | 94% | 67% | – | 82% |
| O=C1NC(=O)C(c2cn(CCCO)c3ncccc23)=C1c1cnccn1 | 93% | 97% | 75% | 70% | 88% | 74% | 80% | 64% | – | – |
| O=c1cc(N2CCOCC2)oc2c1ccc1ccccc12 | 104% | 72% | 103% | 72% | 104% | 81% | 99% | 75% | – | 103% |
| c1ccc(-c2cnc(Nc3ccc(OCCN4CCCC4)cc3)s2)cc1 | 101% | 41% | 48% | 7% | 19% | -1% | 22% | 4% | – | – |
| O=C1NC(=O)C(c2cn(CCCn3ccnc3)c3ccccc23)=C1Nc1ccccc1 | 106% | 53% | 77% | 45% | – | – | 77% | 23% | 106% | 74% |
| O=C(c1ccccc1)c1ccc(N2CCOCC2)cc1O | 95% | 98% | – | 71% | – | 78% | 100% | 76% | 111% | – |
| CCN(CC)CCNC(=O)c1c(C)[nH]c(/C=C2\C(=O)Nc3ccc(Cl)cc32)c1C | 51% | -2% | 8% | 1% | 3% | 0% | 3% | 1% | – | – |
| NC(=O)Nc1sc(-c2ccc(F)cc2)cc1C(N)=O | 74% | 18% | 86% | 40% | 82% | 32% | 83% | 31% | – | 72% |
| O=c1cc(N2CCNCC2)oc2c(-c3ccccc3)cccc12 | 105% | 80% | 91% | 84% | 104% | 88% | 101% | 77% | – | 87% |
| COc1ccc2c(c1)c(C1=C(c3c[nH]c4ccccc34)C(=O)NC1=O)cn2CCCN(C)C | 96% | 45% | 80% | 28% | 62% | 10% | 42% | 8% | 105% | 61% |

| Structure (SMILES) | residual activity [1] | residual activity [2] | residual activity [3] | residual activity [4] | residual activity [5] | residual activity [6] | residual activity [7] | residual activity [8] | residual activity [9] | residual activity [10] |
| --- | --- | --- | --- | --- | --- | --- | --- | --- | --- | --- |
| COc1cc2ncnc(Nc3cccc(Cl)c3)c2cc1OC | 108% | 62% | – | 60% | 45% | 5% | 60% | 18% | – | – |
| O=C(O)/C=C/c1cc(Br)c(Br)c(Br)c1Br | 102% | 74% | 78% | 39% | 98% | 31% | 83% | 26% | 94% | 80% |
| CC(C)(C)n1nc(Cc2cccc3ccccc23)c2c(N)ncnc21 | 105% | 88% | 89% | 68% | 106% | 78% | 106% | 78% | 122% | 74% |
| CC(C)(C)c1nc2c3ccc(F)cc3c3c(=O)[nH]ccc3c2[nH]1 | 60% | 9% | – | 33% | 21% | 3% | 24% | 11% | 1% | 0% |
| O=C1Cc2c([nH]c3ccc([N+](=O)[O-])cc23)-c2ccccc2N1 | – | – | 61% | 76% | 24% | – | 32% | 20% | – | – |
| CCCC(=O)Oc1ccc2[nH]c(C(=O)c3cc4ccccc4[nH]3)cc2c1 | – | 89% | 86% | 85% | 99% | 102% | – | 83% | – | 53% |
| N#Cc1c(NC(=O)c2cccc3ccccc23)sc2c1CCCC2 | – | – | 94% | 81% | – | 97% | – | 88% | – | 87% |
| CSc1nc(-c2ccc(F)cc2)c(-c2ccnc(NC(C)c3ccccc3)c2)[nH]1 (stereo not given) | – | 87% | – | 75% | 98% | 83% | 102% | 83% | – | 92% |
| CCOC(=O)c1c(C)[nH]c(/C=C2\C(=O)Nc3ccccc32)c1C | – | 77% | 98% | 93% | 77% | 48% | 79% | 59% | – | – |
| O=C(Nc1nc2ccccc2n1CCN1CCOCC1)c1cccc([N+](=O)[O-])c1 | – | – | 83% | 83% | – | 76% | 103% | 85% | 115% | 53% |
| O=C(c1cc2cc(O)ccc2[nH]1)c1cc2cc(O)ccc2[nH]1 | – | 37% | 53% | 14% | 30% | 2% | 23% | 4% | 114% | 76% |
| COc1ccc(COc2ccc(Cc3cnc(N)nc3N)cc2OC)cc1 | – | 76% | – | – | – | – | – | – | 130% | – |
| CCOc1nc(NC(=O)Cc2cc(OC)ccc2OC)cc(N)c1C#N | – | 78% | – | – | – | – | – | – | – | – |
| Nc1nccc(-c2c(-c3ccc(F)cc3)ncn2C2CCNCC2)n1 | – | – | – | 55% | – | 62% | 100% | 56% | – | – |
| COc1ccc(Cl)cc1NC(=O)Nc1cc(C)nc2ccccc12 | – | – | 88% | 72% | – | – | – | – | – | – |
| COc1cc2c(cc1OC)-c1n[nH]c(Nc3cccc(F)c3)c1C2 | – | – | – | 56% | 99% | 60% | – | – | – | – |
| N#C/C(=C\c1ccc(O)c(O)c1)C(=O)NCc1ccccc1 | – | 87% | – | 89% | – | – | – | – | 121% | 84% |
| Oc1cccc(-c2nc(N3CCOCC3)c3oc4ncccc4c3n2)c1 | – | – | – | 90% | 98% | 66% | – | – | – | 75% |
| O=C1NC(=O)C(c2c[nH]c3ccccc23)=C1c1c[nH]c2ccccc12 | – | 57% | 68% | 13% | 40% | 4% | 28% | 4% | 100% | 54% |
| COc1ccc(CNC(=O)Nc2ncc([N+](=O)[O-])s2)cc1 | – | 72% | – | – | – | – | – | – | – | – |
| N#C/C(=C1/Nc2ccccc2S1)c1ccnc(NCCc2cccnc2)n1 | – | – | – | 25% | 80% | 21% | 83% | 24% | 88% | 34% |
| O=c1cc(N2CCOCC2)oc2c(-c3ccccc3)cccc12 | – | 55% | – | 79% | – | – | – | – | – | – |
| O=C1C(Cl)=C(N2C(=O)CCC2=O)C(=O)c2ccccc21 | – | 78% | 90% | 86% | – | – | 97% | 99% | – | 10% |
| NC(=O)c1ccc(-c2nc(-c3ccc4c(c3)OCCO4)c(-c3ccccn3)[nH]2)cc1 | 91% | 73% | – | 88% | – | – | 100% | 98% | – | – |
| COc1cc2nccc(Oc3ccc(NC(=S)NC(=O)c4ccccc4C)cc3)c2cc1OC | – | 75% | 79% | 66% | – | – | – | 85% | 121% | 84% |
